The source of these data is PubChem BioAssay AID720551 (National Center for Advancing Translational Sciences (NCATS), 2013).

Among all 340,000 compounds or so, about 1,300 (0.38%) were called active. This excerpt belongs to a sample that is enriched for actives. A number with no mark means an inactive call.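 The calls were made as follows: active = maximum activity change below -70%; inconclusive = maximum activity change between -70% and -50%; inactive = maximum activity change above -50%.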
% is scaled to controls: 0 for no effect and ±100 for the full control effect.

Voltage-gated inwardly rectifying potassium channel KCNH2 (Homo sapiens), sequence (Q12809 whole entry, looked up, canonical isoform): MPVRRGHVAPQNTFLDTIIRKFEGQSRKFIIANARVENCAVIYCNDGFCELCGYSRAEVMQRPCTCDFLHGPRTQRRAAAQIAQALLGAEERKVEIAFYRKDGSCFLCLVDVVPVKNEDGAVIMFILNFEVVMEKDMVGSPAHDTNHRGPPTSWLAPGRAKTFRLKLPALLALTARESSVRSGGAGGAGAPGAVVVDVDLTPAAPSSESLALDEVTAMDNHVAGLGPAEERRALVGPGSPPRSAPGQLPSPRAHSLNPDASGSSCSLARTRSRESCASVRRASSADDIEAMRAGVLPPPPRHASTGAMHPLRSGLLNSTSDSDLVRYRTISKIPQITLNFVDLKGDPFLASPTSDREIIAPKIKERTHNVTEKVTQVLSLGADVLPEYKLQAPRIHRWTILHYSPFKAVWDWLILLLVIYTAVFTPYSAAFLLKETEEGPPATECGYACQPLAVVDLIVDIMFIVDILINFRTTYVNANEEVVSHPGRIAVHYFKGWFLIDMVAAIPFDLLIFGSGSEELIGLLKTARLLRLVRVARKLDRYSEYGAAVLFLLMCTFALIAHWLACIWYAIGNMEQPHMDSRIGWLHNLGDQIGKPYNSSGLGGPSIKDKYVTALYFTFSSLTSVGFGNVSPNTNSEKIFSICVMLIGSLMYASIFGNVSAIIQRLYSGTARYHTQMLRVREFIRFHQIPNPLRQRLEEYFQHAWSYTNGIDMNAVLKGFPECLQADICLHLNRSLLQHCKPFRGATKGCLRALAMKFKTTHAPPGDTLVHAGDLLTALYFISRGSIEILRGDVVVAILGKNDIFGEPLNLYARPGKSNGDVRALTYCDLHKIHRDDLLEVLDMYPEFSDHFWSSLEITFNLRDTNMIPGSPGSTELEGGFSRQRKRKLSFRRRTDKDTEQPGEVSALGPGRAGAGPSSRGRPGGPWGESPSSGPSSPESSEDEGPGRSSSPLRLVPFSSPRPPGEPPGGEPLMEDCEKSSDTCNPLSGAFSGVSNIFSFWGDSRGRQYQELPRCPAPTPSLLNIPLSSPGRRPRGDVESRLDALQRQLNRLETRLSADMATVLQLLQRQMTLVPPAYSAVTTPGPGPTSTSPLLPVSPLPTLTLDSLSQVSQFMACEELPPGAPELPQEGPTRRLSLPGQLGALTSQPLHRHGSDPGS

The assay addresses Voltage-gated inwardly rectifying potassium channel KCNH2 (Homo sapiens) (UniProt Q12809). In words: qHTS for Inhibitors of KCHN2 3.1: Wildtype qHTS. The conditions noted are these: U2OS, BacMam KCNH2, thallium flux FluxOr; at 1.84 µM; active compounds read low. The text has this: Many antipsychotic drugs that inhibit the neurotransmitter dopamine also bind to hERG1 channel which might help explain their antipsychotic activity but also produces cardiac side effects. The discovery of the novel KCNH2 3.1 isoform offers a potential new target for the development of antipsychotic drugs without cardiac side effects. This proposal will use a high throughput thallium flux assay developed for KCNH2 to screen compounds that modulate the activity of KCNH2 3.1. The wild type KCNH2 channel will also be screened in parallel to help define the selective modulators of this KCNH2 3.1 potassium channel. The resulting compounds will be validated in electrophysiology experiments. The availability of animal models will allow future testing in vivo for effects on memory and other aspects of animal physiology linked with psychosis. NIH Chemical Genomics Center [NCGC] NIH Molecular Libraries Probe Centers Network [MLPCN] MLPCN Grant: MH096539 Assay Submitter (PI): James Barrow, Johns Hopkins University, Lieber Institute for Brain Development
U2OS cells were resuspended in cell media containing 10% fetal calf serum (FCS) at a concentration of 2 million cells / mL. The solution was treated with the Wild-type virus at 2.03 x 10^8 / mL and allowed to incubate at room temperature in the dark. After 4 hours of incubation, DMEM + 10% fetal bovine serum (FBS) was added to the cell solution. Three microliter was then dispensed into a 1536 tissue culture treated black assay plates which were incubated overnight at 37 C. Two microliter of loading buffer (HBSS + HEPES + Red40 dye quencher + FluxOr dye) was added and the assay plates were incubated for 45 min at room temperature in the dark. […] A stimulation buffer was added to the plate and the second kinetic read (2 min) was obtained. The rate constant was calculated from the kinetic reads and normalized to the positive and negative DMSO controls.
Regarding `Nc1cc(C(=O)N2CCN(c3ccccc3Cl)CC2)ccc1N1CC2CC(C1)c1cccc(=O)n1C2` (stereo not drawn), the activity change is 6.37%.

Turning to `COc1ccc(CC(=O)Nc2c(C(N)=O)oc3ccccc23)cc1`, the activity change was 26.6%.

On to `CCC(c1nnnn1C1CCCC1)N(Cc1cccs1)Cc1cc2cccc(C)c2[nH]c1=O` (stereo not drawn), for which the activity change is -3.98%.

With `NC1=CC(=O)C(=O)c2cccnc21`, the activity change was -14.1%.

Turning to `C[C@@H]1CN([C@@H](C)CO)C(=O)CCCn2nncc2CO[C@H]1CN(C)C(=O)Nc1ccc(C(F)(F)F)cc1`, the activity change was -21.9%.

As for `CCOC(=O)c1ccc2c(c1)nc(C)n2CC`, the activity change was 12.4%.

Take `O=C(CSc1nnc(-c2cnccn2)n1Cc1ccco1)c1ccc(Cl)c(Cl)c1`: the activity change is -187% (active).

Regarding `Cc1ccc(S(=O)(=O)NCCN2CCOCC2)cc1C`, the activity change was -76.1% (active).

With `Cc1ccc(C(=O)C(C)OC(=O)Cc2n[nH]c(=O)c3ccccc23)cc1C` (stereo not drawn), the activity change is 5.46%.

With `c1ccc2c(c1)nnn2-c1ccncc1`, the activity change was -10.2%.

In the case of `O=C(O)c1c(NC(=O)N2CCCC2)sc2c1CCCC2`, the activity change was 0.0561%.

With `COc1ccc(C(=O)NC2CC2)cc1OC1CCN(Cc2cnn(C)c2)CC1`, the activity change was -9.12%.

In the case of `CC1(C)CC(=O)C=C(c2ccc(COC(=O)c3cc(F)cc(F)c3)cc2)C1=O`, the activity change is -3.02%.

In the case of `CCOC(=O)N1CCN(CCC(=O)Nc2ccccc2)CC1`, the activity change was 9.24%.

With `COc1ccc(NC(=O)CCCOc2ccc(C(C)=O)cc2)cc1S(=O)(=O)N1CCCCC1`, the activity change was -1.81%.

Consider `COc1ccc2c(Cl)c(C(=O)NCc3ccco3)sc2c1`, for which the activity change was -70.1% (active).

In the case of `CCOC(=O)C1(CCOc2ccccc2)CCN(Cc2ccc(C#CCCO)cc2)CC1`, the activity change was 19.1%.

`CCCn1nnc(NC(=O)COc2ccc(CC)cc2)n1`: the activity change is 4.88%.

For `O=C(CN1C(=O)NC2(CCc3ccccc32)C1=O)NC1CCCCC1` (stereo not drawn), the activity change was 12.5%.

On to `O=C(Nc1ccnn1C1CCN(C/C=C/c2ccc(F)cc2)CC1)C1CCCC1`, for which the activity change was -105% (active).

`CSc1ncc(C(=O)NCCCc2ccccc2)c(C)n1`: the activity change is 11.2%.

For the compound `O=C(Nc1cccn(Cc2c(Cl)cccc2Cl)c1=O)c1ccc(Cl)cc1`, the activity change was -350% (active).

For `O=C(CCCN1CCc2[nH]c3ccc(F)cc3c2C1)c1ccc(F)cc1`, the activity change is -94.7% (active).

Turning to `Cc1ccc(OCCC(=O)Nc2ccc(S(=O)(=O)Nc3nccs3)cc2)cc1`, the activity change is 4.09%.

As to `COc1cc(C)c(CN2CCN(C(=O)CCC(=O)c3ccc(C)s3)CC2)cc1OC`, the activity change was 1.74%.

With `CCOc1ccccc1NC(=S)N1CCN(c2cccc(C)c2C)CC1`, the activity change was -2.86%.

Turning to `COc1ccc(C(CNC(=O)CSc2ccccc2)N2CCOCC2)cc1` (stereo not drawn), the activity change is -6.03%.

As for `CCOC(=O)C1CCCN(Cc2nc(N)nc(Nc3ccc(C)cc3)n2)C1` (stereo not drawn), the activity change was 27.8%.

Regarding `Cc1ccc(S(=O)(=O)N2C[C@]3(O)C[C@@H]4C(=O)N(c5ccccc5)C(=O)[C@@H]4C[C@]3(OC(=O)NC3CC3)C2)cc1`, the activity change was -7.72%.

With `COc1ccc(C(=O)NC2CC2)cc1OC1CCN(C/C=C/c2ccccc2)CC1`, the activity change is -83.5% (active).

For the compound `O=C(CSc1nnc(-c2cccnc2)n1Cc1ccco1)c1ccc(Cl)c(Cl)c1`, the activity change was 1.21%.

Take `CCOc1ccc(C2c3[nH]c4ccccc4c3CCN2Cc2cn(CC)nc2C)cc1` (stereo not drawn): the activity change is 23.4%.

For `Cc1ccc(-c2ccc(C3=CC(=O)CC(C)(C)C3=O)cc2)cc1`, the activity change was -2.66%.

Consider `Cc1ccc(C(C)C)cc1OCC(=O)Nc1ccccc1N1CCCC1`, for which the activity change is -18.3%.

For `COc1ccc(-n2c(-c3ccc(Cl)cc3)n[nH]c2=S)c(OC)c1`, the activity change is -22.5%.

`COc1ccc(C=C2CCC3C(CCCC34OCCO4)C2=O)cc1` (stereo not drawn): the activity change was 7.34%.

`O=C(COc1ccc(Cl)cc1Cl)N/N=C/c1ccccn1`: the activity change is -7.76%.

`O=C(NCc1nnnn1-c1ccc(Cl)cc1)c1ccc([N+](=O)[O-])o1`: the activity change was 7.93%.

For the compound `COc1ccc(CCNC(=O)CN2C(=O)CCSc3ccccc32)c(OC)c1`, the activity change was -169% (active).

Turning to `COc1ccc(S(=O)(=O)N2CCN(CC(=O)N3CCNC3=O)CC2)cc1OC`, the activity change was -3.77%.

Regarding `O=C(NCc1ccccc1)C1CNCC(C(=O)NCc2ccccc2)C1` (stereo not drawn), the activity change was -19%.

Turning to `CCC(=O)N1CCN(c2ccccc2NC(=O)COc2cccc(C)c2C)CC1`, the activity change was -214% (active).

Regarding `O=C(CCc1ccccc1Cl)Nc1ccc(S(=O)(=O)Nc2nccs2)cc1`, the activity change is -79.2% (active).

Consider `Cc1ccc(NC(=O)c2ccn(C(=O)Nc3ccccc3)n2)c(C)c1`, for which the activity change is 5.47%.

As to `Cc1ccc(Nc2nc(N)nc(CN3CCN(Cc4ccccc4)CC3)n2)cc1Cl`, the activity change is -75.8% (active).

Consider `O=C(CCN1C(=O)c2ccccc2C1=O)Nc1cccc(F)c1`, for which the activity change is 5.88%.

For the compound `COc1ccc([C@H]2N[C@]3(CCCN(CC4CCCCC4)C3=O)[C@H]3C(=O)N(C)C(=O)[C@@H]23)cc1`, the activity change was 14.1%.

Take `Cc1ccccc1SCC(=O)OCC(=O)N1CC(=O)Nc2ccccc21`: the activity change is 7.23%.

Consider `Cc1cc(OCC(=O)Nc2nccs2)c2c(C)c(C)c(=O)oc2c1`, for which the activity change was -4.04%.

Turning to `COCCCNc1nc2c(-c3cccc(C)c3)nnn2c2ccc(Cl)cc12`, the activity change is -86% (active).

On to `O=C(Nc1cccn(Cc2ccccc2Cl)c1=O)NC1CCCCC1`, for which the activity change is -11.4%.

For `Cc1cccc(C(=O)C(O)(c2ccccc2)C2CCCCC2=O)c1` (stereo not drawn), the activity change is 8.63%.

Turning to `CC(C)CC1C(=O)N(Cc2cn(Cc3ccco3)nn2)CCS(=O)(=O)N1Cc1ccc(-c2ccc(Cl)c(Cl)c2)cc1` (stereo not drawn), the activity change was -32.9%.

On to `C[C@H](CO)N1C[C@H](C)[C@@H](CN(C)S(=O)(=O)c2ccc(F)cc2)OCc2cnnn2CCCC1=O`, for which the activity change is -1.39%.

Regarding `CCc1ccccc1NC(=O)CN1CCN(C(=O)c2cc(C3CC3)nn2-c2ccccc2)CC1`, the activity change is 4.86%.

For the compound `COc1ccc(-c2ccc(CN3C(C(C)C)C(=O)N(Cc4cn(CC5CCCCC5)nn4)CCS3(=O)=O)cc2)cn1` (stereo not drawn), the activity change is 6.66%.

As to `O=C(OCc1ccccc1)N1CCC2CC1c1cc(N3CCN(S(=O)(=O)c4cc(Cl)cc(Cl)c4)CC3)ccc12` (stereo not drawn), the activity change was 3.43%.

Turning to `CCN(CC)C(=O)C1=C(C)N(Cc2ccc(C(C)(C)C)cc2)C(=O)C(CC(=O)NCc2cccc3ccccc23)C1` (stereo not drawn), the activity change was -4.42%.

In the case of `CC1CN(C(=O)CCC(=O)NC2CCN(Cc3ccccc3)CC2)c2ccccc2O1` (stereo not drawn), the activity change is 16.1%.

Take `C[C@H]1CN(c2ccc(Br)cc2)C(=O)[C@@H]1CC(=O)Nc1ccc(Br)cc1`: the activity change is 1.02%.

For `CCCOc1cccc(C(=O)NCCCNC(=O)c2cccnc2)c1`, the activity change is -0.846%.

`Clc1ccc(COn2c(-c3ccc(Cl)cc3Cl)nc3ncccc32)cc1`: the activity change was 1.98%.

Take `CCc1cc(C(=O)N(CC)CC(=O)Nc2c(F)cccc2F)sc1C`: the activity change was 1.41%.

Regarding `COC(=O)C[C@H]1C[C@@H]2c3cc(N(C)C)ccc3O[C@@H]2[C@H](CO)O1`, the activity change is -11.4%.

With `Cc1nc2ccccc2n1CC(O)c1ccccc1` (stereo not drawn), the activity change was -1.47%.

Consider `Cc1c(C=O)c2ccccn2c1C(=O)c1ccncc1`, for which the activity change was -70.5% (active).

Turning to `Cc1cc(=O)c2ccc(NC(=O)c3ccccc3)cc2[nH]1`, the activity change was 13.6%.

With `COc1ccc(OC)c(C(=O)NC2CCCc3c2cnn3-c2cc(C)cc(C)c2)c1` (stereo not drawn), the activity change was -0.114%.

Regarding `O=C(CN1CCN(C/C=C/c2ccccc2)CC1)Nc1ccc(F)cc1F`, the activity change was -155% (active).

Regarding `COc1ccc(CN2CCC(c3nc4ccc(Cl)cc4[nH]3)CC2)cc1`, the activity change was -96.7% (active).

For the compound `O=C(Oc1ccc(-c2nc(-c3ccccn3)no2)cc1)c1ccccc1`, the activity change was -11.6%.

Consider `N#CC1(Nc2ccc3c4c(cccc24)CC3)CCCCC1`, for which the activity change was -12.6%.

For the compound `CCC(CC)C(=O)Nc1ccc(S(=O)(=O)Nc2nccs2)cc1`, the activity change is 0.976%.

Turning to `COc1ccc(NC(=O)N2CCCC2C(=O)NCc2ccccc2Cl)cc1` (stereo not drawn), the activity change is -3.26%.

With `O=C(CN1CCCCC1)Nc1ccccc1C(=O)NC1CC1`, the activity change was 4.09%.

As for `O=C1OCCC1=COCCCCOC=C1CCOC1=O`, the activity change is 0.218%.

As for `O=C1CC[C@H](O)CCN1[C@H](CSc1ccc(Br)cc1)Cc1ccccc1`, the activity change is 0.842%.

In the case of `CCOC(=O)C1(CCOc2ccccc2)CCN(Cc2cc(OC)cc(OC)c2)CC1`, the activity change is -109% (active).

In the case of `COc1cc(OC)cc(C(=O)NCC(=O)N2CCCCCCC2)c1`, the activity change is 8.95%.

On to `CCOC(=O)c1ccccc1CN1C(=O)c2ccccc2S1(=O)=O`, for which the activity change is -3.26%.

Regarding `CCN1CCCC1CNc1ncnc2c1[nH]c1ccc(F)cc12` (stereo not drawn), the activity change was -81.9% (active).

As to `COc1ccc(CC(NC(C)=O)C(=O)NC2CCN(C(=O)Nc3ccc(C#N)cc3)CC2)cc1OC` (stereo not drawn), the activity change is 6.09%.

`CC(=O)Nc1ccc(SCC(=O)NC(=O)c2ccc(Cl)cc2)cc1`: the activity change was 1.87%.

For `Cc1cc(C)c[n+](-c2nc3ccccc3nc2[N-]S(=O)(=O)c2cccs2)c1`, the activity change was -111% (active).

For `CCCC[C@@H]1CN=C(N)N1CCc1cccc(F)c1`, the activity change was -2.35%.

For the compound `COc1ccc(NC(=O)CSc2nnnn2-c2cccc(OC)c2)cc1`, the activity change was 52.5%.

Consider `O=S(=O)([N-]c1nc2ccccc2nc1-[n+]1ccc(Cc2ccccc2)cc1)c1ccc(Br)s1`, for which the activity change was 8.23%.

As to `O=C(NCCc1ccccc1)/C(=C\c1ccc([N+](=O)[O-])cc1)NC(=O)c1ccccc1`, the activity change is 23.3%.
